Targets with a hit are over-represented here; the source holds about 7,900 in all. About 0.6% of all pairs of compound and target were hits. Unmarked numbers belong to inactive results.
Tests used:
Assay in all cases: log2 fold change, soluble protein after heating vs DMSO (PISA); higher = thermal stabilisation; K562 cells, 10 uM, 30 min; active = over 0.2 and 3.5 SD of the protein, either way, in both replicates (recomputed)
erlotinib = compound: C#Cc1cccc(Nc2ncnc3cc(OCCOC)c(OCCOC)cc23)c1 [erlotinib]
In short: (§1)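 For each measurement, 10 μM compound was applied for 30 min to K562 cells at 2×10^6 cells/mL. Aliquots were heated for 3 min across 48°C-58°C, pooled, and extracted in PBS with 0.5% NP-40 at 4°C; the supernatant after 21,000xg for 90 min was soluble protein. This was quantified by TMTpro 16plex LC-MS/MS with channel sums equalised, and thermal stability was reported relative to control samples from duplicates, on a log2 fold-change scale.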

[1] = compound: C/C(=N\NC(=O)C1=CC(=CC=C1)S(=O)(=O)N2CCOCC2)/C3=C(C=CC(=C3)Cl)O
In short: as §1

[2] = compound: C1=CC(=C(C=C1Cl)C2=NC3=NC=CN=C3C(=N2)NC4=CC=NC=C4)F
In short: as §1

[3] = compound: C1=CC(=CC=C1C2=NC3=C(N2)C=C(C=C3)C(=O)N)OC4=CC=C(C=C4)Cl
In short: as §1

[4] = compound: C1=CC2=C(C=CC(=C2)/C=C\3/C(=O)NC(=NCC4=CC=CS4)S3)N=C1
In short: as §1

[5] = compound: C1=CC2=NC=CN=C2C=C1/C=C/3\C(=O)NC(=O)S3
In short: as §1

[6] = compound: C1=CC=C(C=C1)C2=NC(=C(N2)C3=CC=NC=C3)C4=CC(=C(C=C4)Cl)O
In short: as §1

[7] = compound: C1=CC=C2C(=C1)C3=NNC4=CC=CC(=C43)C2=O
In short: as §1

[8] = compound: C1CCN(C1)C(=O)NC2=CC=CC(=C2)NC3=NC=C(C(=N3)NCCC4=CN=CN4)Br
In short: as §1

[9] = compound: C1CN(CCC1(CC2=CC=C(C=C2)Cl)N)C3=NC=NC4=C3C=CN4
In short: as §1

ibrutinib = compound: C=CC(=O)N1CCC[C@@H](n2nc(-c3ccc(Oc4ccccc4)cc3)c3c(N)ncnc32)C1 [ibrutinib]
In short: as §1

[10] = compound: CC(=O)c1cnc2ccc(-c3cc(Cl)c(O)c(Cl)c3)nc2c1N[C@H]1CC[C@H](CN(C)C)CC1
In short: as §1

ralimetinib = compound: CC(C)(C)Cn1c(N)nc2ccc(-c3[nH]c(C(C)(C)C)nc3-c3ccc(F)cc3)nc21 [ralimetinib]
In short: as §1

[11] = compound: CC(C)(O)CC(=O)NCCn1ccc2ncnc(Nc3ccc(Oc4cccc(C(F)(F)F)c4)c(Cl)c3)c21
In short: as §1

[12] = compound: CC(C)C1=C2N=C(C=C(N2N=C1)NCC3=CC=CC=C3)NCCCCCCN
In short: as §1

[13] = compound: CC(C)C[C@@H](C=O)NC(=O)[C@H](CC(C)C)NC(=O)[C@H](CC(C)C)NC(=O)OCc1ccccc1
In short: as §1

[14] = compound: CC1=C(C(CC(=O)N1)C2=CC=C(C=C2)C(F)(F)F)C(=O)NC3=C(C=C4C(=C3)C=NN4)F
In short: as §1

[15] = compound: CC1=C(C2=C(C=C1)C(=O)C3=CC=CC=C3N2CCCN)C
In short: as §1

IRAK-1-4 Inhibitor I = compound: C1COCCN1CCN2C3=CC=CC=C3N=C2NC(=O)C4=CC(=CC=C4)[N+](=O)[O-] [IRAK-1-4 Inhibitor I]
In short: as §1

pinometostat = compound: CC(C)N(C[C@H]1O[C@@H](n2cnc3c(N)ncnc32)[C@H](O)[C@@H]1O)[C@H]1C[C@@H](CCc2nc3cc(C(C)(C)C)ccc3[nH]2)C1 [pinometostat]
In short: as §1

UniProt Q9NRS6, sequence (Q9NRS6 whole entry, looked up): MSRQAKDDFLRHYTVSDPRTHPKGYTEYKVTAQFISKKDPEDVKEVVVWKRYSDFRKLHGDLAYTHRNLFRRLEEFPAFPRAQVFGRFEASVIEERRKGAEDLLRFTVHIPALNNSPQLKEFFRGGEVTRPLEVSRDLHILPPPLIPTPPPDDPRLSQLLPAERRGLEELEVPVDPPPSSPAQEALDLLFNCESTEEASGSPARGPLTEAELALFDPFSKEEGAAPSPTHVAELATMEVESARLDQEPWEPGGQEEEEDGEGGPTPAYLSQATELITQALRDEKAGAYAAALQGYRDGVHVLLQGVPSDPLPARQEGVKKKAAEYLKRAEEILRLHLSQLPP
UniProt Q969X1, sequence (Q969X1 whole entry, looked up): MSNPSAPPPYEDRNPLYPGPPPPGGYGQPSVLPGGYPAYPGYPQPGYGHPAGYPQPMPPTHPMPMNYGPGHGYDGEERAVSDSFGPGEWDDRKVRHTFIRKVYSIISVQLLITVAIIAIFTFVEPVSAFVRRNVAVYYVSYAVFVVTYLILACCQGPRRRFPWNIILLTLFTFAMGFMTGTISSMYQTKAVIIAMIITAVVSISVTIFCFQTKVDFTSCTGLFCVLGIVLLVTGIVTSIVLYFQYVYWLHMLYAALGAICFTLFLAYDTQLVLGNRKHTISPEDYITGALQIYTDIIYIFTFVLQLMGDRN
UniProt Q9P016, sequence (Q9P016 whole entry, looked up): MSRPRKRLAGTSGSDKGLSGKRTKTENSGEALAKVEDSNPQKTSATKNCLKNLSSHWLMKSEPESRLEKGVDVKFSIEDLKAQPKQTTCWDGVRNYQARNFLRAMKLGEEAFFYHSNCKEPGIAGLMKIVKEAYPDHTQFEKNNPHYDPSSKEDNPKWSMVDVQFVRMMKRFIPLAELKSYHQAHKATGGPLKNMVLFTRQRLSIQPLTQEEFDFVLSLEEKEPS
UniProt Q9NS93, sequence (Q9NS93 whole entry, looked up): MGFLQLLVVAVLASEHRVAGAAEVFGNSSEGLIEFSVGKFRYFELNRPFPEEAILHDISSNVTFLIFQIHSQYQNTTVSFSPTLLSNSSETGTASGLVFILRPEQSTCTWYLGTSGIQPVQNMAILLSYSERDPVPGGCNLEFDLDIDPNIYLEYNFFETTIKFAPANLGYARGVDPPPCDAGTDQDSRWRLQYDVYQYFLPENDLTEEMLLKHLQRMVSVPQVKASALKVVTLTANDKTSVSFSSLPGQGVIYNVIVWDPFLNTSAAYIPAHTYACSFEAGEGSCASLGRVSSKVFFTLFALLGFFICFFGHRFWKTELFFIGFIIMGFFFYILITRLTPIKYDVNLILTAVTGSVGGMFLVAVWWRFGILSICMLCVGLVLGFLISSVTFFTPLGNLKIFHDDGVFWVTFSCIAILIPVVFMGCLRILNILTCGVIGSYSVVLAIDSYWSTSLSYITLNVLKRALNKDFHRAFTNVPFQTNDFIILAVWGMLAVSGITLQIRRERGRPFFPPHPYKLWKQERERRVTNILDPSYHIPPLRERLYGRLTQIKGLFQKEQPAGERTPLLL
UniProt Q9Y6J9, sequence (Q9Y6J9 whole entry, looked up): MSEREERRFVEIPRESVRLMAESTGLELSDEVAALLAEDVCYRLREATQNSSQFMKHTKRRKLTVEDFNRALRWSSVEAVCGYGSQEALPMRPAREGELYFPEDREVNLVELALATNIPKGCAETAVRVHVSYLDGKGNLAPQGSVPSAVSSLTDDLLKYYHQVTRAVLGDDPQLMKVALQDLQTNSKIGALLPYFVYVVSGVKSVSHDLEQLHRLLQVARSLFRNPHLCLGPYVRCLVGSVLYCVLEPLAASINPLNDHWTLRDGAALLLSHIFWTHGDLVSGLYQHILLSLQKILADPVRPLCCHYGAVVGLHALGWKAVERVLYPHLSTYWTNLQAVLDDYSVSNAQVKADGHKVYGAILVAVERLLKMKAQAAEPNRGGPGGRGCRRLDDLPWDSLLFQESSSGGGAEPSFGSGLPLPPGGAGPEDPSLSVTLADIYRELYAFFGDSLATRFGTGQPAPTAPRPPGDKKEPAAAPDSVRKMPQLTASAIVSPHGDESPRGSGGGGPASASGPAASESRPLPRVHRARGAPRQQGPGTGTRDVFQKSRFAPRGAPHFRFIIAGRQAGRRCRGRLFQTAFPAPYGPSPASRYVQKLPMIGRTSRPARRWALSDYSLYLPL
UniProt Q969S0, sequence (Q969S0 whole entry, looked up): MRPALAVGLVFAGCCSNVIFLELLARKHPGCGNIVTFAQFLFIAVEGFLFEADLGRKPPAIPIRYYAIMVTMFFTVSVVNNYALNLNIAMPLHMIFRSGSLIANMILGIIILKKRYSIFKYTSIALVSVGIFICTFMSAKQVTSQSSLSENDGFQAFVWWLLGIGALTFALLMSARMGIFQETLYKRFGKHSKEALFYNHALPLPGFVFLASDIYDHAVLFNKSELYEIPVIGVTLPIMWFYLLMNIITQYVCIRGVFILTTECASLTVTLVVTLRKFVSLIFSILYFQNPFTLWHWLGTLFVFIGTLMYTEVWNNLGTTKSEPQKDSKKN
UniProt Q8TCT7, sequence (Q8TCT7 whole entry, looked up): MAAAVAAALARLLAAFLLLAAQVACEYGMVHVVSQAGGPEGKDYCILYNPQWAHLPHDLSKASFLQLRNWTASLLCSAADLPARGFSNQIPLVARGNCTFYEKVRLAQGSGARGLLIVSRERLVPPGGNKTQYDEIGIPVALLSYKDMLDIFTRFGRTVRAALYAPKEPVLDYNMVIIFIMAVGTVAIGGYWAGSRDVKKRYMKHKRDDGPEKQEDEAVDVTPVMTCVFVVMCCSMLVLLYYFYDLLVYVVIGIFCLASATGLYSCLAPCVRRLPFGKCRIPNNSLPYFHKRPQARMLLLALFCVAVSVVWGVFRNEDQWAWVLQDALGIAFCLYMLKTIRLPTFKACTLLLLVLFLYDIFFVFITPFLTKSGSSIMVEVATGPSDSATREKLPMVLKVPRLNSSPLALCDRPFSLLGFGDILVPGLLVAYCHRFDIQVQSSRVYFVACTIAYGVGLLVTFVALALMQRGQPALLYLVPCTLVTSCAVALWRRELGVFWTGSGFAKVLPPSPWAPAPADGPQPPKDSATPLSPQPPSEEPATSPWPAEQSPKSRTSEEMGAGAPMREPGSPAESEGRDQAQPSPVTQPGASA
UniProt P55061, sequence (P55061 whole entry, looked up): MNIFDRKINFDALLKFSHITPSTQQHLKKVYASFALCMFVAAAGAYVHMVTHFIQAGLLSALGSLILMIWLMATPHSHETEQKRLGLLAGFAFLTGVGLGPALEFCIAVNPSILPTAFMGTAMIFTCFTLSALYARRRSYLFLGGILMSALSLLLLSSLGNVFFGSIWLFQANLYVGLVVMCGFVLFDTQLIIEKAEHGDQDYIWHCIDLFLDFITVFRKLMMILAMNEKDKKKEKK
UniProt Q9UKI8, sequence (Q9UKI8 whole entry, looked up): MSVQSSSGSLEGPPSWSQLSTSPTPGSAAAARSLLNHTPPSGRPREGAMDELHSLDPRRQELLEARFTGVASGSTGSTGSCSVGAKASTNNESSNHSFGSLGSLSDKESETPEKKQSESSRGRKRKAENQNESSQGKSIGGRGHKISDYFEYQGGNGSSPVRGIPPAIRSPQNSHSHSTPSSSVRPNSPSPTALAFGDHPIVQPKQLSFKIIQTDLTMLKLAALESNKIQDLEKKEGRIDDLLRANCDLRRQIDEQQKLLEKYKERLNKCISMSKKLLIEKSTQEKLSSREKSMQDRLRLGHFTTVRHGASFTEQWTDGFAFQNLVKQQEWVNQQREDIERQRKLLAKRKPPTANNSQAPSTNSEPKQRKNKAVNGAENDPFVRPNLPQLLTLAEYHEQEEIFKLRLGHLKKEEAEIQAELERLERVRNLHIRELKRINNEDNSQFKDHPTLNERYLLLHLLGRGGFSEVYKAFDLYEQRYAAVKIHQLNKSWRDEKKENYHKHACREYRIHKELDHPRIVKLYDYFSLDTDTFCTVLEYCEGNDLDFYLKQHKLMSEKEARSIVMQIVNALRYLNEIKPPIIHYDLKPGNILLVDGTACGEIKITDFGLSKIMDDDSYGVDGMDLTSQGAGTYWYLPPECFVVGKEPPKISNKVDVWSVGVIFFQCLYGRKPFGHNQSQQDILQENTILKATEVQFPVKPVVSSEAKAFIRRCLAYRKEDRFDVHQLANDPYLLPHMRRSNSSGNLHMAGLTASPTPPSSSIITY
UniProt P23497, sequence (P23497 whole entry, looked up): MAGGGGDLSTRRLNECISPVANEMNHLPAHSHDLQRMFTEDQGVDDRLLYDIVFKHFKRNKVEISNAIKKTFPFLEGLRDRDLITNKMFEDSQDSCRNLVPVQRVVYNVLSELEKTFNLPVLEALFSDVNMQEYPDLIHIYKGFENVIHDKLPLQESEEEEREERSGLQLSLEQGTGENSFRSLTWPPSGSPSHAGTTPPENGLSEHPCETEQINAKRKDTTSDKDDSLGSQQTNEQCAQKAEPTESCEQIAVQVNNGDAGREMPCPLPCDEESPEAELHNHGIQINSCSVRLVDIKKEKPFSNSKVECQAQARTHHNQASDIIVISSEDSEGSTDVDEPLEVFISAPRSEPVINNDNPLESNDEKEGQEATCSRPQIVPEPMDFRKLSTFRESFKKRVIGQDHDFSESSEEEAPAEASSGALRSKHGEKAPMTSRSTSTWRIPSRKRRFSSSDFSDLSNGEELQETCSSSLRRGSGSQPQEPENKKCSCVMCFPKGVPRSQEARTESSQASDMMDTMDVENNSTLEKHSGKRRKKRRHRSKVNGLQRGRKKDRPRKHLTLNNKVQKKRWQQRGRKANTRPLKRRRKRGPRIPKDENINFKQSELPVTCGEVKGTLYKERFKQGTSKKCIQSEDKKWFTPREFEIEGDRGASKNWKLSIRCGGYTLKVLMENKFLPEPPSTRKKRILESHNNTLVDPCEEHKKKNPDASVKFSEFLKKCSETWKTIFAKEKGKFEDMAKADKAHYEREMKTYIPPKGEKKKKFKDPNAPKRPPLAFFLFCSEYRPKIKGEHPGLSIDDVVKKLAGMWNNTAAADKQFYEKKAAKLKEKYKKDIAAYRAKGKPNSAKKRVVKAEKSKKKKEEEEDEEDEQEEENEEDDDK
UniProt Q8N5G0, sequence (Q8N5G0 whole entry, looked up): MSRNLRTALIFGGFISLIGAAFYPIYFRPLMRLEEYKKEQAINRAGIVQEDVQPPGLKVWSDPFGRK

| Target | log2 fold change (erlotinib) | log2 fold change [1] | log2 fold change [2] | log2 fold change [3] | log2 fold change [4] | log2 fold change [5] | log2 fold change [6] | log2 fold change [7] | log2 fold change [8] | log2 fold change [9] | log2 fold change (ibrutinib) | log2 fold change [10] | log2 fold change (ralimetinib) | log2 fold change [11] | log2 fold change [12] | log2 fold change [13] | log2 fold change [14] | log2 fold change [15] | log2 fold change (IRAK-1-4 Inhibitor I) | log2 fold change (pinometostat) |
| --- | --- | --- | --- | --- | --- | --- | --- | --- | --- | --- | --- | --- | --- | --- | --- | --- | --- | --- | --- | --- |
| TMBIM1 (UniProt Q969X1) | 0.092 | -0.139 | 0.122 | -0.017 | 0.198 | -0.025 | 0.517 (active) | -0.069 | 0.172 | 0.049 | 0.037 | -0.126 | 0.264 | 0.16 | -0.066 | -0.166 | -0.107 | 0.089 |  |  |
| THYN1 (UniProt Q9P016) | -0.061 | 0.007 | -0.041 | 0.125 | 0 | 0.006 | -0.032 | 0.145 | -0.002 | -0.037 | -0.028 | 0.039 | -0.01 | 0.036 | -0.046 | 0.025 | -0.033 | 0.331 (active) | -0.032 | 0.004 |
| SLC25A42 (UniProt Q86VD7) | 0.08 | 0.01 | 0.089 | 0.01 | -0.032 | -0.026 | 0.079 | -0.137 | -0.086 | 0.066 | 0.045 | -0.002 | 0.041 | 0.015 | 0.014 | -0.037 | -0.045 | 0.077 | 0.034 | -0.027 |
| SMIM20 isoform 2 (UniProt Q8N5G0) | -0.039 | -0.111 | 0.427 (active) | 0.054 | -0.088 | 0.088 | 0.023 | -0.051 | -0.016 | -0.06 | -0.01 | -0.023 | -0.056 | -0.061 | 0.024 | 0.006 | 0.05 | -0.058 |  |  |
| SRSF4 (UniProt Q08170) | -0.054 | 0.015 | -0.325 | 0.05 | -0.155 | -0.072 | -0.024 | -0.109 | 0.007 | -0.254 | 0.069 | -0.261 | 0.125 | 0.088 | -0.174 | 0.019 | -0.009 | -0.379 | -0.306 | 0.126 |
| SYNE1 (UniProt Q8NF91) | 0.155 | -0.499 (active) | 0.07 | -0.132 | 0.132 | -0.02 | 0.058 | 0 | -0.038 | 0.172 | -0.015 | -0.398 | 0.127 | -0.212 | 0.097 | 0.064 | -0.031 | 0.075 | 0.062 | 0.002 |
| SYK (UniProt P43405) | 0.06 | 0.144 | -0.019 | 0.038 | 0.031 | -0.095 | 0.131 |  | -0.042 | 0.074 | 0.056 | -0.277 | 0.241 | -0.1 | 0.128 | 0.048 |  | -0.425 | -0.192 | 0.19 |
| TLK1 (UniProt Q9UKI8) | 0.012 | 0.038 | 0.041 | -0.012 | 0.042 | 0.005 | 0.01 | -0.034 | -0.032 | -0.014 | -0.003 | -0.089 | 0.02 | -0.032 | -0.064 | -0.041 | 0.019 | 0.218 (active) | 0.027 | -0.041 |
| TMBIM6 isoform 2 (UniProt P55061) | -0.019 | 0.029 | 0.051 | -0.062 | 0.067 | 0.076 | 0.019 | -0.07 | 0.026 | -0.01 | 0.001 | 0.004 | -0.208 | -0.437 (active) | -0.521 (active) | 0.135 | 0.003 | -0.075 | 0.023 | 0.017 |
| SLC35B4 (UniProt Q969S0) | -0.055 | 0.194 | -0.033 | 0.105 | 0.085 | 0.024 |  | -0.243 | -0.015 | -0.231 | 0.023 | 0.184 |  | 0.098 | -0.02 |  | -0.055 | 0.059 | 0.092 | -0.056 |
| SRSF9 (UniProt Q13242) | -0.084 | -0.4 | -0.721 (active) | 0.138 | -0.211 | 0.052 | -0.087 | -0.229 |  |  | 0.106 | -0.13 | 0.199 | 0.219 | 0.019 | 0.171 | -0.011 |  | -0.094 | 0.29 |
| SPPL2B (UniProt Q8TCT7) | 0.021 | -0.112 | -0.039 | 0.044 | 0.081 | 0.048 | 0.003 | -0.072 | -0.041 | 0.038 | 0.013 | -0.039 | 0.041 | 0.179 | -0.086 | 0.101 | 0.049 | 0.02 | -0.004 | -0.032 |
| SP100 isoform 4 (UniProt P23497) | 0.011 | 0.044 | 0.037 | 0.022 | -0.071 | 0.063 | 0.033 | -0.05 | -0.001 | 0.035 | -0.012 | 0.074 | 0.019 | 0.011 | -0.015 | -0.07 | 0.029 | -0.1 | 0.006 | -0.035 |
| SNRK (UniProt Q9NRH2) |  |  |  |  |  |  |  |  |  |  |  |  |  |  |  |  |  |  | -0.126 | -0.087 |
| SNX15 (UniProt Q9NRS6) |  | 0.062 |  |  | -0.088 | -0.006 | 0 | -0.065 | -0.166 | -0.072 | -0.112 | -0.111 | -0.051 |  |  | 0.021 | -0.099 | -0.016 | -0.031 | -0.069 |
| SRCAP (UniProt Q6ZRS2) | 0.039 |  |  | 0.031 |  | 0.117 | -0.191 |  | 0.059 | -0.254 | 0 |  | 0.036 |  | 0.046 | 0.12 | 0.078 | 0.103 | -0.42 (active) | 0.037 |
| TM7SF3 (UniProt Q9NS93) | -0.073 | 0.053 |  | 0.03 | -0.101 | 0.034 | 0.02 | 0.061 | 0.001 | 0.123 | 0.014 | 0.055 | -0.068 |  | -0.485 (active) | 0.01 | 0.016 | 0.057 | -0.06 | -0.036 |
| TAF6L (UniProt Q9Y6J9) | 0.042 | 0.08 |  | -0.132 | 0.009 |  | -0.051 | 0.088 | -0.069 | -0.197 |  | 0.054 | -0.092 |  | 0.023 | 0.122 | 0.118 | -0.03 |  |  |

From the supplement of paper PMC10849652
